# Laboratory results taken from the supplement of paper PMC6555819.
# Tests used:
# Assay in all cases: PBM binding z-score (relative to random genomic background probes); higher = stronger binding; sequences stand for … in GC…GCGATTGACAGCGTAGAATGAAGG
# [1] = test system: RARb homodimer (NR concentration 270 nM)
# Outline: (§1)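 On custom Agilent 4×180K arrays, double-stranded probes with 34-nt variable regions carried direct-repeat seeds, single-nucleotide variants, half-site ablations or random human genomic background. Ligand-free nuclear receptor dimers were applied for 1 h, and binding was read with antibodies against each partner (one per run). Binding z-scores come from regression-normalized fluorescence, with the random background probes as reference.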
# [2] = test system: RARg:RXRa (NR concentration 270 nM, RXRa partner concentration 90 nM)
# Outline: as §1
# [3] = test system: RARg homodimer (NR concentration 270 nM)
# Outline: as §1
# [4] = test system: RXRa DBDmut IVT, anti-RXR (DBD mutation: RXRa K156A/R161A, NR concentration 90 nM)
# Outline: as §1
# [5] = test system: RXRa homodimer (NR concentration 180 nM)
# Outline: as §1
# [6] = test system: THRa:RXRa (NR concentration 90 nM, RXRa partner concentration 90 nM)
# Outline: as §1
# [7] = test system: THRa homodimer (NR concentration 90 nM)
# Outline: as §1
# [8] = test system: VDR:RXRa (NR concentration 270 nM, RXRa partner concentration 90 nM)
# Outline: as §1
# [9] = test system: VDR homodimer (NR concentration 270 nM)
# Outline: as §1
Sequence,PBM binding z-score [1],PBM binding z-score [2],PBM binding z-score [3],PBM binding z-score [4],PBM binding z-score [5],PBM binding z-score [6],PBM binding z-score [7],PBM binding z-score [8],PBM binding z-score [9]
TCGAGTAGGTTGCCAATGGGGCATTCAGCTTTCT,-0.36,-0.509,-0.841,0.244,-0.482,-0.51,-0.951,-0.316,-0.846
TCTATTAGTTGAAGGGCAACCGACGAGTCCGTTT,1.41,0.635,0.786,1.57,0.701,0.419,0.09,1.09,1.87
CCGACTGGGGCATAAGTTTACCATAAGCCAGCCC,0.519,0.0613,0.233,0.17,-0.0212,-0.345,-0.433,-0.462,-0.134
CGAACGAGGGCATGAGTTAATAGCAAATGCCGAT,0.53,1.2,1.61,2.14,0.895,1.13,-0.42,0.731,1.02
CCTCCTGGGCCATCAGGTCATTGATATCAACGTT,2.47,1.98,1.71,-0.401,1.15,3.04,3.09,1.76,1.18
CCTTACGGGTCACAAGGTTATAGCACGACGAGCG,3.71,5.7,4.75,1.18,6.05,3.26,0.935,4.37,1.54
TCTTGTAGATCAGCATGTTAAGAAAGCTGGCCAA,-0.787,-0.255,-0.411,0.518,-0.151,-0.548,-0.975,0.172,-0.468
CCTTACGGGTCACTCCAGGTTATAGCCTCGGAGT,3.1,4.3,4.02,1.01,4.02,5.14,0.467,4.09,1.13
TCTAGTTGGTCACGGAGGTCACACAAGACGGGTA,4.03,4.88,4.81,1.22,4.67,3.75,2.37,5.67,3.03
CCGACTGGGGCATAATGTTACCATAAGCCAGCCC,-0.153,0.0195,0.3,-0.127,0.021,-0.493,-0.413,-0.48,-0.295
TCTGTTAGGTCAACGATGGTCAGCTAATCTGCTA,3.65,4.38,4.93,1.61,3.2,3.73,2.76,2.46,0.727
ACTCGGAGAACAAAGGTCAGAGCTACGCCAGTGA,4.39,4.46,3.88,0.505,4.55,2.76,0.0239,2.77,0.553
CCTAGCAGGCCAGGATCACTCAAGCATTTCGCTT,-0.596,-0.33,-0.385,-0.0229,-0.232,-0.455,-0.257,-0.583,-0.251
ACTATTAGTTGAGACGAGGCCAACCGATAGGTTG,0.728,0.273,0.272,0.0149,0.182,2.57,0.433,0.333,0.394
CGTCCAAGGTCAAGGTAAGTGAAAGAGACTCGAA,4.02,6.03,7.08,3.26,5.48,3.97,2.14,3.76,1.56
CCTTACGTGTCACGAGGTTATAGCACGACGAGCG,1.49,2.24,1.64,0.866,2.06,1.96,0.982,1.89,1.01
CCTTGTTGGTCAAGGTCACACACGCTATAGGTAC,4.53,4.56,4.95,1.83,4.51,4.31,4.1,3.83,3.13
GCTGCTAGGTCAGGTTGGTCAGCTGACGGGTACG,2.62,2.79,3.56,0.752,1.09,1.81,0.492,0.533,0.505
AGAACGAGGGCACGCTTAGTTGATAGCAGAGTAG,1.38,1.76,2.33,2.1,1.42,1.94,0.257,1.19,0.561
CCTAGTTGGTCGGGAGGTCACACACCGGATATGA,4.12,4.67,3.83,0.718,5.07,3.56,2.93,3.78,3.06
AGAATGAGGGCAATGAGTTGATAGCACGGGTGGC,1.18,1.31,1.47,2.27,0.95,1.59,0.363,4.98,3.47
TCTAGTTAGTCAAAGGTCACACACTCGAAATGCG,4.84,6.12,5.68,2.03,7.09,3.97,1.9,4.97,2.57
CGAACTAGGTCAGAACAGGAAAGTGAAGGATGAT,1.61,2.35,2.9,0.506,1.07,1.29,0.124,0.0955,-0.115
TCTATAAGTTGAAGGGCAACCGACGAGTCCGTTT,1.49,0.829,1.07,1.59,1.01,0.466,0.137,1.07,1.57
GCTGCTAGGTCAACTGATCGTCAGCTAAAGCTCG,3.16,4.5,5.79,1.38,2.8,2.73,0.546,1.13,-0.532
ATCGAAAGGTCGAGGTGAGTACAGAGAAAGGGAA,2.93,4.39,4.17,0.83,3.89,3.1,0.817,4.25,1.13

Sequence,PBM binding z-score [1],PBM binding z-score [2],PBM binding z-score [3],PBM binding z-score [4],PBM binding z-score [5],PBM binding z-score [6],PBM binding z-score [7],PBM binding z-score [8],PBM binding z-score [9]
TCTCCGAGGACACGAAGGTCAGAGCTTTCCAGAG,3.51,3.46,4.49,0.665,2.02,3.74,2.44,2.69,1.76
TCGACTAGGTTAGGGGCATTCAGAATGGCGTCGA,0.889,0.355,0.408,0.884,0.798,1.03,0.253,0.465,0.473
ATTCAAAGTTCACTAGGTAACGTAAGATTCAGCT,3.66,4.48,5.35,4.38,3.58,2.03,0.474,3.43,4.11
CGTCCAAGGTCAATGCTAGGTCAGTGTAAGCATT,5.02,7.55,7,3.74,5.35,4.48,2.75,4.85,3.52
CAAACTACGTCACAGAGGTCAAAGTCCGTGCGTA,4.71,5.46,4.64,1.87,6.27,3.7,1.47,5.85,4.03
CGAACTAGGTCAGCCAGGACAGTGAATACATTGA,2.65,3.04,4.54,1.2,1.54,3.12,1.45,3.1,0.353
TCTTGTAGATCAGCAGGTTAATAAAGCTGGCCAA,-0.292,-0.0895,-0.342,0.531,0.393,0.0327,-0.292,0.526,-0.451
CCTTAAGGGTCACTGACAGGTTATAGCATTTGGA,4.71,7.23,6.91,3.42,6.82,3.85,0.468,5,2.04
ATCTCTAGGTGACAAGTTCAGTGAAAGAGAGGAC,2.34,2.03,1.82,0.449,1.09,1.71,0.652,1.63,2.05
CCGAGTAGGTTATAGGGCATTCAGGCAACGGTGA,1.33,0.821,0.848,0.485,1.19,0.932,0.256,0.402,0.435
ATCGAAAGGTCGACGAGATGAGTATACACCGTTT,2.29,3.91,3.95,1.01,4.04,1.72,-0.43,2.46,0.403
AGTCAAAGTTCAGGACGAGGTAACGTACAGCACG,3.47,4.77,4.74,2.99,2.92,3.9,1.82,2.88,2.1
CAAACTAGGTCACAGAGGTCAAAGCCCGTGCGTA,5.57,7.25,7.63,3.22,7.75,4.82,2.99,7.81,6.06
ACTTACGGGTCAACGAGGTTATAGTACGCGTATA,3.9,5.7,5.01,2.85,6.32,4.14,1.34,7.78,4.38
CCAAACAGGTGAAAGGTAACTCAGTCTGGTACGC,0.802,1.11,0.696,0.223,1.99,0.954,0.0389,0.991,0.206
GGAACGAGGGCAAGATGATAGCAGAGTTTGATGG,1.21,1.2,1.78,1.52,0.962,0.971,-0.0312,0.221,1.08
TCATATAGGAAATACAGGTGAAAGTCGGCATCTA,0.167,0.527,0.553,2.12,1.37,0.441,0.299,1.02,0.241
TCTGCTGGGTCAGTTGGTCAGCTAACGAGCTGCC,2.12,2.77,2.99,0.212,1.06,0.669,-0.537,0.238,-0.562
TAGCCTAGGTCATGGGCGAGTATACCACGCGAAC,2.97,4.08,4.15,0.379,3.57,3.11,1.11,2.32,0.339
AATATTAGTTGAGACGAGGGCAACCGATAGGTTG,1.28,0.902,0.922,0.47,0.883,2.64,0.504,1.01,1.73
ACAGACAGGTGAGTGAAGGTAACTCCGCTGGACG,0.202,0.0663,0.259,-0.475,0.41,1.29,-0.349,-0.433,-0.537
TCTAGTTTGTCAAAGGTCACACACTCGAAATGCG,4.86,6.06,5.71,2.14,6.98,4.07,1.98,5.12,2.58
CAGCCCAGGTCAGGGCCAGTATAGGAGGAACGTT,2.54,3.15,3.67,-0.41,2.25,2.73,1.48,0.803,0.168
TCGAGTAGGTTACGAATGGGGCATTCAGCTTTCT,0.29,0.904,0.405,0.441,0.67,-0.0841,-1.13,-0.137,-0.811
AGAACGAGCGCAATGAGTTGATAGCACGGGTGGC,-0.96,-0.134,-0.287,-0.213,-0.0749,-0.609,-1.01,-0.0491,0.00307
AATAGTTGGTCAGCTGAGGTCACACACAATTCGG,4.34,4.25,4.37,1.48,4.26,4.94,5.21,4.69,3.62
